High-throughput results from PubChem BioAssay.
SF1 inhibitor = SF-1 (human) inhibition; Q13285; CHO-K1 Gal4-SF-1 LBD luciferase reporter; 65,000 compounds, 0.55% hits; inhibition, % at 10 µM;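 active = inhibition above the mean inhibition of all tested compounds plus 3 SD, cut at about 48% in these data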;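 also: 0% = SF-1 transfected cells with DMSO and 100% = mock-transfected cells lacking SF-1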
Target sequence (Q13285 whole entry, looked up, the tested form may be a part): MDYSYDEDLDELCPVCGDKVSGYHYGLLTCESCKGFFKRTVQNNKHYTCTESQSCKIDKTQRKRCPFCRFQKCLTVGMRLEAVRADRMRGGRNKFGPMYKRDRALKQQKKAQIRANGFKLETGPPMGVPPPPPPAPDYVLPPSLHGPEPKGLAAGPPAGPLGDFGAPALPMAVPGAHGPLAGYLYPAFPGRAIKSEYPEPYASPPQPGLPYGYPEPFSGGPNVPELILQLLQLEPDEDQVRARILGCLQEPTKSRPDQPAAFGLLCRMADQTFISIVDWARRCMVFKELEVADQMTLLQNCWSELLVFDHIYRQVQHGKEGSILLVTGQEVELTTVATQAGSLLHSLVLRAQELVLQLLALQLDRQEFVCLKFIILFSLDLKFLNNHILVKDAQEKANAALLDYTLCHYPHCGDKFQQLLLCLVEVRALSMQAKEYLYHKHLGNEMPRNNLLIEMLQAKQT
* hit, by the source's call. Many of the other results were omitted from the sample, so hits are more common in it than they were.

SMILES	SF1 inhibitor
Cc1ccc(S(=O)(=O)N2CCN(C(=O)N3CCOCC3)C2C)cc1 (configuration not stated)	12
Nc1c(C(=O)Nc2ccc(Cl)cc2)oc2ccccc12	-106
Cc1nnc(SCC(=O)N2c3ccccc3CC2C)s1 (configuration not stated)	6
COC(=O)c1ccc(C(c2c(N)n(Cc3ccccc3)c(=O)n(C)c2=O)N2CCOCC2)cc1 (configuration not stated)	0
CC(NC(=O)C1CCC(=O)N1Cc1ccc(F)cc1)c1ccc2c(c1)OCCO2 (configuration not stated)	-9
O=C(CN(CC1CCCO1)C(=O)CCC(=O)Nc1ccccn1)NCC1CCCO1 (configuration not stated)	0
COC(=O)c1ccc2c(=O)n(CCN3CCOCC3)c(SCC(=O)c3ccccc3)nc2c1	-8
Cc1occc1C(=O)Nc1ccc2c(c1)CCC2	-75
Cc1ccc(S(=O)(=O)Nc2nc(C)cc(NCCN)n2)cc1	-8
O=C(Nc1nc2ccccc2[nH]1)c1ccccc1F	84*
CCCCOc1ccc(S(=O)(=O)Nc2cccnc2)cc1	49*
COC(=O)c1[nH]c2ccccc2c1NC(=O)CN1CCN(c2cccc(Cl)c2)CC1	-20
CCc1ccc(-c2nc(CSCC(=O)N3CCN(c4ncccn4)CC3)c(C)o2)cc1	51*
O=C(NCc1ccc(F)cc1)c1noc2c1CCCC2	3
O=C(Nc1nccs1)c1ccc(NC(=O)c2ccco2)cc1	-56
COc1ccc(CC(=O)Nc2ccc(-c3nnc(-c4ccccc4)o3)cc2)cc1OC	77*
O=c1oc2ccccc2c(N2CCCCC2)c1CN1CCCCC1	8
CCC(CC)c1nc(NCCC(=O)O)c2ccccc2n1	6
CC1(C)CC(=O)C2=C(C1)Oc1nc3ccccc3cc1C2C(C#N)C#N (configuration not stated)	81*
CCSCCNC(=O)c1cncc(Br)c1	17
O=C(CCn1nc(-c2ccccc2)c2ccccc2c1=O)NCC1CCCO1 (configuration not stated)	-1
CC(C)CCNC(=O)C1CCN(S(=O)(=O)c2ccc3c(c2)CCC(=O)N3)CC1	-10
COc1ccc(Cl)cc1N(C)C(=O)CCNC(=O)Cn1cnc2ccccc2c1=O	-7
COc1ccc(NC(=O)c2ccco2)c(NC(=O)Cc2cccs2)c1	-7
CSc1nnc(-c2ccc(S(=O)(=O)N3CCOCC3)cc2)n1CC1CCCO1 (configuration not stated)	-1
SMILES	SF1 inhibitor
COCCNC(=O)c1ccc2ccccc2n1	-8
Cc1cc(C)n2nnnc2c1C#N	-5
COc1cc(OC)cc(-c2cc3nc(C)c(CCC(=O)O)c(C)n3n2)c1	79*
O=C(COc1ccccc1)Nc1ccc(-c2nnc(-c3ccco3)o2)cc1	-66
COc1cc2c(cc1OC)C(C)N(C(=O)C1COc3ccccc3O1)CC2 (configuration not stated)	7
Cn1c(=O)c2c(nc(N3CCCCCC3)n2Cc2cccc3ccccc23)n(C)c1=O	3
COc1ccc(-c2noc(CCCC(=O)NCCc3ccccc3)n2)cc1OC	60*
CC(C)CCSc1nc(N)c(C#N)cc1C#N	-3
CC1C(O)=C(c2nc3ccccc3[nH]2)C(=N)N1c1ccccc1 (configuration not stated)	-54
COC(=O)c1ccc(=O)n(-c2ccc(OC)cc2)c1	16
Cc1cccc2cc(C#N)c(SCC(=O)N3CC(=O)Nc4ccccc43)nc12	64*
CCOc1ccc2nc(N3CCCCCC3)sc2c1	-58
CN(C(=O)C12CC3CC(CC(C3)C1)C2)C1CCS(=O)(=O)C1 (configuration not stated)	16
Cn1c(-n2c(-c3ccco3)nc3ccccc3c2=O)nc2ccccc21	15
O=C(Nc1nnc(C2CC2)o1)c1ccc(S(=O)(=O)N2CCCc3ccccc32)cc1	49*
O=S(=O)(c1ccc(Cl)s1)N1CCN(C/C=C/c2ccccc2)CC1	1
Cc1nnc(NC(=O)NCN2C(=O)C3C4C=CC(C4)C3C2=O)s1 (configuration not stated)	7
O=C(CSc1n[nH]c(-c2ccncc2)n1)NC1CCS(=O)(=O)C1 (configuration not stated)	10
Cc1ccc2cccc(OC(=O)c3ccc4c(c3)OCCO4)c2n1	-12
CCn1ncc(C2=NOC(C(=O)N3CCC(C(N)=O)CC3)C2)c1C (configuration not stated)	1
COc1ccccc1-c1nc2n(n1)C(c1cccs1)C(C(=O)Nc1cccnc1)=C(C)N2 (configuration not stated)	-2
COc1ccc(C(=O)Nc2ccccc2-c2nnn(CC(=O)NCc3ccco3)n2)cc1	8
O=C(NCCCN1CCOCC1)c1csc2c1CCCC2	74*
CS(=O)(=O)N1CCN(c2ccccc2NC(=O)Cc2ccccc2)CC1	1
Cn1nnnc1NCc1c(F)cccc1Cl	2
SMILES	SF1 inhibitor
Cc1cc(NC(=O)c2ccc3c(c2)OCO3)no1	-60
CCOC(=O)c1sc(NC(=O)c2cc3c(C)nn(-c4ccccc4)c3s2)nc1C	8
Cc1ccccc1-c1noc(-c2ccc(O)cc2)n1	-33
COc1ccc(CNc2nc3c(c(=O)n(Cc4ccc(F)cc4)c(=O)n3C)n2C)cc1	5
COc1cccc(-c2nc(-c3ccccc3)no2)c1	9
CCOC(=O)N1CCC(N2C(=O)c3ccc(C(=O)Nc4ccc(F)cc4F)cc3C2=O)CC1	-6
CC1CCN(c2ccc(NC(=O)c3cccnc3)cc2)CC1	-59
O=C1C2CC=CCC2C(=O)N1c1n[nH]c(Cc2ccccc2)n1 (configuration not stated)	1
COC(=O)CCCC(=O)Nc1ccc(Cl)c(Cl)c1	-11
Cc1ccc(C(=O)/C=C/Nc2ccccn2)cc1	83*
CCCCNC(=O)Cn1cnc2sc(C(=O)OCC)c(C)c2c1=O	5
CCCN1C(=O)SC(CC(=O)Nc2ccc(Br)cc2)C1=O (configuration not stated)	1
COC(=O)C1=[N+]([O-])OC(C(=O)OC)C1c1c[nH]c2ccccc12 (configuration not stated)	5
COc1cc(SC)ccc1C(=O)Nc1ccccc1C#N	-60
Cc1cccc(-n2ncc3c(N(C)Cc4ccccc4)ncnc32)c1	-64
O=C(COc1ccc(-c2ccccc2)cc1)N1CCN(C(=O)c2cccnc2)CC1	-16
O=C(CN1CCOCC1)N(c1ccccc1)c1ccc2ccccc2c1	7
CN(C)c1ccc(-c2nc3ccccc3n2C)cc1	59*
CC(C)c1nc(SCC(=O)Nc2ccc3c(c2)OCCO3)c2c(=O)n(C)c(=O)n(C)c2n1	8
O=C(NCc1cccs1)c1cc2c(s1)CCCC2	-25
Cc1ccc(-c2nc(-c3ccccn3)no2)cc1Cl	86*
O=C(COc1ccc(Cl)cc1)NC1CCSC1=O (configuration not stated)	-3
CC(C)(C)c1ccc(-c2cc(N)n[nH]2)cc1	48*
COc1ccc(Nc2nc(C)c3ccccc3n2)cc1	-99
CCOC(=O)CC(=O)CSc1nnc2c(n1)[nH]c1ccccc12	-53
SMILES	SF1 inhibitor
CCOc1ccccc1N(CC(=O)Nc1ccc(C)cc1)S(C)(=O)=O	2
Cc1nc(SCC(=O)Nc2c(C)n(C)n(-c3ccccc3)c2=O)[nH]c(=O)c1Cc1ccccc1	-9
CC(=O)CC1OC(=O)C(Br)=C1NCc1ccccc1 (configuration not stated)	79*
Cc1oc(-c2ccc3c(c2)OCCO3)cc1C(=O)O	81*
COc1ccc(CNc2ccc3c(c2)nc(C)n3C)cc1	-79
COC(=O)c1nn(-c2ccc(-c3ccccc3)cc2)cc1O	56*
COC(=O)c1ccc(C(=O)OC)c(NS(C)(=O)=O)c1	9
